Test results published in PubChem BioAssay (NCATS).
Inconclusive results are not listed. Entries that show only a call come without a potency. Calls of active or inactive are those of the source. Calls come from the whole dose curve; as a rule, active = well fitted curve in the direction sought with a large enough effect; inconclusive = small, poorly fitted or top-dose-only effect, or another doubt; inactive = no such curve, though single readings can be large; an effect the other way counts as inactive or inconclusive.

Legend:
[1] = molecular target: Protein phosphatase 1D (Homo sapiens) (UniProt O15297); assay: RapidFire Mass Spectrometry qHTS Assay for Modulators of WT P53-Induced Phosphatase 1 (WIP1) (AID 1347424);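 note: amount of dephosphorylated VEPPL-S-QETFS peptide product formed by WIP1; series mostly up to about 63 µM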
Outline: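 10 nM WIP1 + cpd, 1 h RT; + 2 uM VEPPL-pS-QETFS, 5 min RT; stop 0.5% formic acid; labelled product standard 1 uM; RapidFire MS. Buffer 50 mM Tris pH 7.5, 30 mM MgCl2, 1 mM TCEP.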

[2] = molecular target: Protein phosphatase 1D (Homo sapiens) (UniProt O15297); assay: Rhodamine-PBP qHTS Assay for Modulators of WT P53-Induced Phosphatase 1 (WIP1) (AID 1347425)
Outline: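 WIP1 (5 nM final) was preincubated with compound for 1 hour at room temperature. It then dephosphorylated 10 uM VEPPL-pS-QETFS peptide in Tris-HCl pH 7.5 with 30 mM MgCl2. Released Pi was detected by 10 uM Rh-PBP fluorescence (ex 525/em 598 nm) read at 1-min intervals for 11 min, as delta f1 - f0.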

[3] = Primary qHTS for inhibitors of La Crosse Virus (LACV) - induced cell death in SH-SY5Y cells (AID 1508616);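 note: top concentration of the series differs between compounds; higher means more rescue of cells from virus-induced death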
Outline: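 Protection against LACV-induced cell death is scored in SH-SY5Y cells exposed to compounds and virus (0.01 MOI) for 6 days. Data normalized to virus-infected DMSO wells and virus-free DMSO wells.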

[4] = molecular target: Calcium and integrin-binding protein 1 (Homo sapiens) (UniProt Q99828); assay: Primary qHTS for Identification of Calcium Integrin Binding Protein 1 (CIB1) Competitor (AID 1508620); note: potency is the fitted concentration of half-maximal effect
Outline: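 CIB1-GST (1 uM final) and compound incubated 15 min at room temperature before adding FITC-alphaIIb peptide tracer (100 nM final). Competition for binding read by fluorescence polarization (ex 480, em 540) after another 15 min at room temperature.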

[5] = molecular target: Calcium and integrin-binding protein 1 (Homo sapiens) (UniProt Q99828); assay: Confirmatory qHTS for Identification of Calcium Integrin Binding Protein 1 (CIB1) Competitor (AID 1508617); note: nearly all actives have a fitted effect of over 65% in size
Outline: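 FP competition: CIB1-GST (1 uM final) in 5 mM HEPES pH 7.4, 125 mM NaCl, 5 mM CaCl2, 0.01% Tween20 preincubated 15 min RT with compounds (up to 114 uM), then FITC-alphaIIb peptide (100 nM), 15 min RT; Ex 480/Em 540.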

Chain of Protein phosphatase 1D (Homo sapiens) (O15297 whole entry, looked up): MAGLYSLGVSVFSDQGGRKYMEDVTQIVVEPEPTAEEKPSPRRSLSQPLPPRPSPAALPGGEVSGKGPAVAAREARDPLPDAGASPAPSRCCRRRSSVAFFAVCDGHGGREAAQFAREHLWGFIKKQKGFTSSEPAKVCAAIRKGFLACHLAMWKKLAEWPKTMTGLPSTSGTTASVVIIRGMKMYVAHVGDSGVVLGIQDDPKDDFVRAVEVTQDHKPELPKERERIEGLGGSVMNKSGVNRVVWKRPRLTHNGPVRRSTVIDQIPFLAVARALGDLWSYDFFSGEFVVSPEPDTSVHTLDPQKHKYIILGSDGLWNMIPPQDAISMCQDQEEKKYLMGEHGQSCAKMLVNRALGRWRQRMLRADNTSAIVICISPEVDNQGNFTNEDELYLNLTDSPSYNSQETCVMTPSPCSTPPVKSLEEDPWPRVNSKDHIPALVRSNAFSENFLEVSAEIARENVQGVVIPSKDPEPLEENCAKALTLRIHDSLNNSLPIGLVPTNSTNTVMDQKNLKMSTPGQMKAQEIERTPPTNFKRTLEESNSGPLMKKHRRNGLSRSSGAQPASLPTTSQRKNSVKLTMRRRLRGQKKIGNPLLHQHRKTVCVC
Chain of Calcium and integrin-binding protein 1 (Homo sapiens) (Q99828 whole entry, looked up): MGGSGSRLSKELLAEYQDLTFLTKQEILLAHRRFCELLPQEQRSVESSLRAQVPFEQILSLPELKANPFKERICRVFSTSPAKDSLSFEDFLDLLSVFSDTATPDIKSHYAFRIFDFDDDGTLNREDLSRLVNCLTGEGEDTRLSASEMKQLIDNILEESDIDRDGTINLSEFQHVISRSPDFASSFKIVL

Compound | Potency [1] | outcome [2] | outcome [3] | Potency [4] | Potency [5]
CCc1ccc(C(=O)C(C)CN2CCCCC2)cc1 (stereo not given) | inactive | inactive | inactive | inactive | –
NCCNc1cccc2ccccc12 | inactive | inactive | inactive | inactive | –
Nc1ccc(S(=O)(=O)Nc2cnc3ccccc3n2)cc1 | inactive | inactive | inactive | – | –
CC(=O)Nc1ccc(S(=O)(=O)Nc2ccc([N+](=O)[O-])cc2)cc1 | inactive | inactive | inactive | inactive | –
COc1cc([C@H]2Oc3cc([C@H]4Oc5cc(O)cc(O)c5C(=O)[C@@H]4O)ccc3O[C@@H]2CO)ccc1O | inactive | inactive | inactive | 35.5 µM (active) | inactive
CN1CCc2cccc3c2[C@H]1Cc1ccc(O)c(O)c1-3 | inactive | inactive | inactive | – | inactive
CC(C)Nc1cccnc1N1CCN(C(=O)c2cc3cc(NS(C)(=O)=O)ccc3[nH]2)CC1 | inactive | inactive | inactive | – | –
Cc1cc(CC(=O)O)c(C)n1-c1ccc(Cl)cc1 | inactive | inactive | inactive | inactive | –
CC(=O)Nc1ccc(OC(=O)c2ccccc2OC(C)=O)cc1 | inactive | inactive | inactive | inactive | –
CCOC(=O)[C@@](C)(N)Cc1ccc(O)c(O)c1 | inactive | inactive | inactive | inactive | –
CCNC(=O)/C=C/c1cccc(Br)c1 | inactive | inactive | inactive | inactive | –
CCCCC(CC)COC(=O)/C=C/c1ccc(OC)cc1 (stereo not given) | inactive | inactive | inactive | inactive | –
COP(=O)(OC)OC(c1ccc(Cl)cc1)P(=O)(OC)OC (stereo not given) | inactive | inactive | inactive | inactive | –
C/C=C/C=N/NC(=O)c1ccncc1 | inactive | inactive | inactive | – | –
CN(C)C(=O)Nc1ccc(Cl)c(Cl)c1 | inactive | inactive | inactive | inactive | –
COc1cc(C(=O)NCc2ccc(OCCN(C)C)cc2)cc(OC)c1OC | inactive | inactive | inactive | inactive | –
CCCN(CCc1cccs1)[C@H]1CCc2c(O)cccc2C1 | inactive | inactive | inactive | inactive | –
CN1CCN(c2c(F)cc3c(=O)c(C(=O)O)cn4c3c2SCC4)CC1 | inactive | inactive | inactive | inactive | –

Compound | Potency [1] | outcome [2] | outcome [3] | Potency [4] | Potency [5]
COc1ccc(CCN(C)CCCN2CCc3cc(OC)c(OC)cc3CC2=O)cc1OC | inactive | inactive | inactive | inactive | –
C[N+]1(C)CCC(=C(c2ccccc2)c2ccccc2)CC1 | inactive | inactive | inactive | inactive | –
CC(C)(C)CC(C)(C)c1ccc(O)c(-n2nc3ccccc3n2)c1 | inactive | inactive | inactive | inactive | –
NC(=O)c1ccccc1O | inactive | inactive | inactive | – | –
C[C@]12CCC(=O)C=C1C=C[C@@H]1[C@@H]2CC[C@@]2(C)[C@H]1CC[C@@]21CCC(=O)O1 | inactive | inactive | inactive | inactive | –
CCN(CC)CCOC(=O)C1(c2ccccc2)CCCC1 | inactive | inactive | inactive | – | –
NC(=O)C1(N2CCCCC2)CCN(CCCC(=O)c2ccc(F)cc2)CC1 | inactive | inactive | inactive | inactive | –
CCCCCCCCOc1ccc(C(=O)c2ccccc2)c(O)c1 | inactive | inactive | inactive | – | –
CCC1NC(=O)c2cc(S(N)(=O)=O)c(Cl)cc2N1 (stereo not given) | inactive | inactive | inactive | inactive | –
CCNC(=O)NCc1cccc(Cl)c1 | inactive | inactive | inactive | inactive | –
CC1=C(C(=O)O)N2C(=O)[C@@H](NC(=O)[C@H](N)c3ccccc3)[C@H]2SC1 | inactive | inactive | inactive | inactive | –
O=C(CCCN1CC=C(n2c(=O)[nH]c3ccccc32)CC1)c1ccc(F)cc1 | inactive | inactive | inactive | inactive | –
O=C(NCCc1c[nH]c2ccccc12)c1cccnc1 | inactive | inactive | inactive | inactive | –
CCCCCN=C(N)N/N=C/c1c[nH]c2ccc(OC)cc12 | inactive | inactive | inactive | inactive | –
COc1ccc(C(Cl)=C(c2ccc(OC)cc2)c2ccc(OC)cc2)cc1 | inactive | inactive | inactive | inactive | –
CC(=O)NCCCCCC(=O)O | inactive | inactive | inactive | inactive | –
Cc1cc(NS(=O)(=O)c2ccc(N)cc2)nc(C)n1 | inactive | inactive | inactive | inactive | –
